Unmarked numbers belong to inactive results. Inconclusive results are not listed. Where a call stands in place of a potency, no number is given. Activity calls are given as the source filed them. The call rests on the fitted dose curve; in most records, active means well fitted curve in the direction sought with a large enough effect in the repeat runs; inconclusive means weak or mixed curves; inactive means no such curve, though single readings can be large; an effect the other way counts as inactive or inconclusive.
What was measured:
[1] = qHTS RealTime-Glo MT Cell Viability Assay in HepG2 cells - 8 hour (AID 1224873); further: nearly all actives have a fitted effect of over 55% in size
How it was run: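 HepG2 cells mixed with RealTime-Glo MT reagents (NanoLuc plus cell-permeant prosubstrate) were seeded at 600 cells/well, incubated 5 h at 37 C/5% CO2, then pinned with compounds in DMSO; nonlytic luminescence tracked viability during 40 h treatment.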

[2] = A CellTox Green Cytotoxicity Assay to monitor cytotoxicity in HEK293 cells - 24 hour (AID 1224875); further: series mostly up to about 77 µM; nearly all actives have a fitted effect of over 45% in size
How it was run: (§1)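 Nonlytic real-time cytotoxicity: HEK293 + CellTox Green reagent plated, 5 h preincubation, pintool compound addition (23 nL in DMSO), 37 C for 40 h, fluorescence measured at successive time points.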

[3] = A CellTox Green Cytotoxicity Assay to monitor cytotoxicity in HepG2 cells - 16 hour (AID 1224876); further: nearly all actives have a fitted effect of over 45% in size
How it was run: (§2)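 Read-out is fluorescence of a cyanine dye excluded from live cells that stains DNA of dead HepG2 cells, with signal proportional to cytotoxicity. Plates were read at 0, 8, 16, 24, 32 and 40 h after compound addition.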

[4] = qHTS RealTime-Glo MT Cell Viability Assay in HepG2 cells - 32 hour (AID 1224877); further: nearly all actives have a fitted effect of over 55% in size
How it was run: (§3)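 Tox21 10K library screened in qHTS format on HepG2 cells carrying RealTime-Glo reagents. Compounds were added after a 5 h preincubation, and the luminescent signal from continuous culture was measured repeatedly during 40 h treatment.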

[5] = A CellTox Green Cytotoxicity Assay to monitor cytotoxicity in HepG2 cells - 24 hour (AID 1224878); further: nearly all actives have a fitted effect of over 45% in size
How it was run: as §2

[6] = A CellTox Green Cytotoxicity Assay to monitor cytotoxicity in HepG2 cells - 40 hour (AID 1224879); further: nearly all actives have a fitted effect of over 40% in size
How it was run: as §2

[7] = qHTS RealTime-Glo MT Cell Viability Assay in HEK293 cells - 0 hour (AID 1224880); further: top concentration of the series differs between compounds; nearly all actives have a fitted effect of over 45% in size
How it was run: (§4)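 Cells were seeded together with NanoLuc luciferase and a prosubstrate that viable cells reduce to a luciferase substrate. After a 5 h incubation at 37 C/5% CO2, compounds were added and luminescence was measured repeatedly during 40 h of treatment.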

[8] = A CellTox Green Cytotoxicity Assay to monitor cytotoxicity in HEK293 cells - 32 hour (AID 1224881); further: nearly all actives have a fitted effect of over 40% in size
How it was run: as §1

[9] = A CellTox Green Cytotoxicity Assay to monitor cytotoxicity in HepG2 cells - 0 hour (AID 1224882); further: nearly all actives have a fitted effect of over 35% in size
How it was run: as §2

[10] = A CellTox Green Cytotoxicity Assay to monitor cytotoxicity in HepG2 cells - 32 hour (AID 1224883); further: nearly all actives have a fitted effect of over 50% in size
How it was run: as §2

[11] = A CellTox Green Cytotoxicity Assay to monitor cytotoxicity in HEK293 cells - 8 hour (AID 1224884); further: nearly all actives have a fitted effect of over 35% in size
How it was run: as §1

[12] = qHTS RealTime-Glo MT Cell Viability Assay in HepG2 cells - 16 hour (AID 1224885); further: nearly all actives have a fitted effect of over 50% in size
How it was run: as §3

[13] = A CellTox Green Cytotoxicity Assay to monitor cytotoxicity in HEK293 cells - 16 hour (AID 1224888); further: nearly all actives have a fitted effect of over 35% in size
How it was run: as §1

[14] = qHTS RealTime-Glo MT Cell Viability Assay in HepG2 cells - 0 hour (AID 1224889); further: nearly all actives have a fitted effect of over 50% in size
How it was run: as §3

[15] = A CellTox Green Cytotoxicity Assay to monitor cytotoxicity in HepG2 cells - 8 hour (AID 1224890); further: nearly all actives have a fitted effect of over 45% in size
How it was run: as §2

[16] = qHTS RealTime-Glo MT Cell Viability Assay in HEK293 cells - 16 hour (AID 1224872); further: top concentration of the series differs between compounds; nearly all actives have a fitted effect of over 50% in size
How it was run: (§5)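 Luminescence generated by NanoLuc from substrate produced by living HEK293 cells served as the viability signal. Each value reflects the reading at its stated time point during continuous 40 h compound exposure at 37 C.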

[17] = qHTS RealTime-Glo MT Cell Viability Assay in HEK293 cells - 40 hour (AID 1224874); settings: RealTime-Glo luminescence; max response: hits give low values; further: nearly all actives have a fitted effect of over 50% in size; further: potency means the concentration at half of the fitted maximal effect
How it was run: as §4

[18] = qHTS RealTime-Glo MT Cell Viability Assay in HEK293 cells - 24 hour (AID 1224886); further: nearly all actives have a fitted effect of over 50% in size; further: potency means the concentration at half of the fitted maximal effect
How it was run: as §5

[19] = qHTS RealTime-Glo MT Cell Viability Assay in HEK293 cells - 8 hour (AID 1224887)
How it was run: as §4

CC(COc1ccc(Oc2ccccc2)cc1)Oc1ccccn1 (stereo not given)
Potency [1]: inactive
Potency [2]: inactive
Potency [3]: inactive
Potency [4]: inactive
Potency [5]: inactive
Potency [6]: inactive
outcome [7]: inactive
Potency [8]: inactive
outcome [9]: inactive
Potency [10]: inactive
Potency [11]: inactive
Potency [12]: inactive
Potency [13]: inactive
Potency [14]: inactive
Potency [15]: inactive

N#CCCC#N
Potency [16]: inactive
max response [17]: 17.5%
Potency [2]: inactive
Potency [3]: inactive
Potency [4]: inactive
Potency [5]: inactive
Potency [6]: inactive
outcome [7]: inactive
Potency [8]: inactive
outcome [9]: inactive
Potency [10]: inactive
Potency [12]: inactive
Potency [18]: inactive
Potency [19]: inactive
Potency [13]: inactive
Potency [15]: inactive

ClC(Br)Br
Potency [16]: inactive
Potency [1]: inactive
Potency [2]: inactive
Potency [3]: inactive
Potency [5]: inactive
Potency [6]: inactive
outcome [7]: inactive
Potency [8]: inactive
outcome [9]: inactive
Potency [10]: inactive
Potency [11]: inactive
Potency [12]: inactive
Potency [18]: inactive
Potency [19]: inactive
Potency [13]: inactive
Potency [14]: inactive
Potency [15]: inactive

CCC(Cl)[N+](=O)[O-] (stereo not given)
Potency [1]: inactive
max response [17]: 4.31%
Potency [2]: inactive
Potency [3]: inactive
Potency [5]: inactive
Potency [6]: inactive
outcome [7]: inactive
Potency [8]: inactive
outcome [9]: inactive
Potency [10]: inactive
Potency [11]: inactive
Potency [12]: inactive
Potency [18]: inactive
Potency [19]: inactive
Potency [14]: inactive
Potency [15]: inactive

CN1C(=S)CN=C(c2ccccc2)c2cc(Cl)ccc21
Potency [16]: inactive
Potency [1]: inactive
Potency [2]: inactive
Potency [3]: inactive
Potency [4]: inactive
Potency [5]: inactive
Potency [6]: inactive
outcome [7]: inactive
outcome [9]: inactive
Potency [10]: inactive
Potency [12]: inactive
Potency [18]: inactive
Potency [19]: inactive
Potency [14]: inactive
Potency [15]: inactive

CCCCOP(=O)(O)OCCCC
Potency [16]: inactive
Potency [1]: inactive
Potency [2]: inactive
Potency [3]: inactive
Potency [5]: inactive
Potency [6]: inactive
outcome [7]: inactive
Potency [8]: inactive
outcome [9]: inactive
Potency [10]: inactive
Potency [11]: inactive
Potency [12]: inactive
Potency [18]: inactive
Potency [19]: inactive
Potency [13]: inactive
Potency [14]: inactive
Potency [15]: inactive

CC(C1CC1)C(O)(Cn1cncn1)c1ccc(Cl)cc1 (stereo not given)
Potency [1]: inactive
Potency [2]: inactive
Potency [3]: inactive
Potency [4]: inactive
Potency [5]: inactive
Potency [6]: inactive
outcome [7]: inactive
Potency [8]: inactive
outcome [9]: inactive
Potency [10]: inactive
Potency [11]: inactive
Potency [12]: inactive
Potency [19]: inactive
Potency [13]: inactive
Potency [14]: inactive
Potency [15]: inactive

CC1=C(C(=O)Nc2ccccc2)S(=O)(=O)CCO1
Potency [1]: inactive
Potency [17]: 43.6 µM (active)
Potency [2]: inactive
Potency [3]: inactive
Potency [5]: inactive
Potency [6]: inactive
Potency [8]: inactive
Potency [10]: inactive
Potency [11]: inactive
Potency [12]: inactive
Potency [19]: inactive
Potency [13]: inactive
Potency [15]: inactive

CCc1cc2c(s1)-n1c(C)nnc1CN=C2c1ccccc1Cl
Potency [1]: inactive
Potency [3]: inactive
Potency [4]: inactive
Potency [5]: inactive
Potency [6]: inactive
outcome [7]: inactive
outcome [9]: inactive
Potency [10]: inactive
Potency [12]: inactive
Potency [18]: inactive
Potency [19]: inactive
Potency [14]: inactive

CCSC(=O)N(CC)C1CCCCC1
Potency [1]: inactive
max response [17]: -0.642%
Potency [2]: inactive
Potency [3]: inactive
Potency [4]: inactive
Potency [5]: inactive
Potency [6]: inactive
outcome [7]: inactive
outcome [9]: inactive
Potency [10]: inactive
Potency [12]: inactive
Potency [18]: inactive
Potency [19]: inactive
Potency [13]: inactive
Potency [14]: inactive
Potency [15]: inactive

CC(C)[N+](=O)[O-]
Potency [16]: inactive
max response [17]: 0.0306%
Potency [2]: inactive
Potency [3]: inactive
Potency [4]: inactive
Potency [5]: inactive
Potency [6]: inactive
outcome [7]: inactive
Potency [8]: inactive
outcome [9]: inactive
Potency [10]: inactive
Potency [11]: inactive
Potency [12]: inactive
Potency [18]: inactive
Potency [19]: inactive
Potency [13]: inactive
Potency [14]: inactive

CCCCP(CCCC)CCCC
Potency [16]: inactive
Potency [1]: inactive
Potency [2]: inactive
Potency [3]: inactive
Potency [4]: inactive
Potency [5]: inactive
Potency [6]: inactive
outcome [7]: inactive
Potency [8]: inactive
outcome [9]: inactive
Potency [10]: inactive
Potency [11]: inactive
Potency [12]: inactive
Potency [18]: inactive
Potency [19]: inactive
Potency [13]: inactive
Potency [14]: inactive
Potency [15]: inactive

Fc1ccc(C2(Cn3cncn3)OC2c2ccccc2Cl)cc1 (stereo not given)
Potency [1]: inactive
Potency [17]: 27.5 µM (active)
Potency [2]: inactive
Potency [3]: inactive
outcome [7]: inactive
Potency [8]: inactive
outcome [9]: inactive
Potency [11]: inactive
Potency [12]: inactive
Potency [18]: 43.6 µM (active)
Potency [13]: inactive
Potency [14]: inactive
Potency [15]: inactive

CC(=O)[C@H]1CC[C@H]2[C@@H]3CC[C@H]4C[C@H](O)CC[C@]4(C)[C@H]3C(=O)C[C@]12C
max response [17]: -27.6%
Potency [2]: inactive
Potency [3]: inactive
Potency [4]: inactive
Potency [5]: inactive
Potency [6]: inactive
outcome [7]: inactive
Potency [8]: inactive
outcome [9]: inactive
Potency [10]: inactive
Potency [11]: inactive
Potency [12]: inactive
Potency [18]: inactive
Potency [19]: inactive
Potency [13]: inactive

O=C(NCO)NCO
Potency [16]: inactive
max response [17]: 2.7%
Potency [2]: inactive
Potency [3]: inactive
Potency [5]: inactive
Potency [6]: inactive
outcome [7]: inactive
Potency [8]: inactive
Potency [10]: inactive
Potency [11]: inactive
Potency [12]: inactive
Potency [18]: inactive
Potency [19]: inactive
Potency [13]: inactive
Potency [14]: inactive
Potency [15]: inactive

CC1(C)CON(Cc2ccccc2Cl)C1=O
Potency [16]: inactive
Potency [1]: inactive
Potency [2]: inactive
Potency [3]: inactive
Potency [4]: inactive
Potency [5]: inactive
Potency [6]: inactive
outcome [7]: inactive
Potency [8]: inactive
outcome [9]: inactive
Potency [10]: inactive
Potency [11]: inactive
Potency [12]: inactive
Potency [18]: inactive
Potency [19]: inactive
Potency [13]: inactive
Potency [15]: inactive

CCC(C)n1c(=O)[nH]c(C)c(Br)c1=O (stereo not given)
Potency [16]: inactive
max response [17]: 0.435%
Potency [2]: inactive
Potency [3]: inactive
Potency [4]: inactive
Potency [5]: inactive
Potency [6]: inactive
outcome [7]: inactive
Potency [8]: inactive
outcome [9]: inactive
Potency [10]: inactive
Potency [11]: inactive
Potency [12]: inactive
Potency [18]: inactive
Potency [19]: inactive
Potency [15]: inactive

Source: PubChem BioAssay (Tox21)
